The values that follow come from ChEMBL document CHEMBL4513216, “Probing the Open Global Health Chemical Diversity Library for Multistage-Active Starting Points for Next-Generation Antimalarials” (ACS Infect Dis, 2020).

Each structure is given as a SMILES string. In all, about 68,000 compounds went through this assay and about 2,700 (4%) showed an effect of 50% or more. The full list was thinned out, with strong results kept by preference.

The subject of this test is Plasmodium berghei. As to the kind of experiment: Screen against P. berghei liver stage (PbLuc), transformed with Luciferase, at 2uM. Format: functional, HepG2. The note with it: tested at 2 uM.
Turning to `Cn1cnc2c1CCN(Cc1csc(Cc3ccccc3)n1)C2`, the INHIBITION is 33.61%.
As to `CCC(=O)Nc1cccc(C(=O)NCCC2=CSC3=NCCCN23)c1`, the INHIBITION is -17.86%.
For `CS(=O)(=O)CCNC1CCCN(Cc2noc(C3CC3)n2)C1` (stereo not drawn) the value was 33.52%.
For the compound `CCOc1ncnc2c1CCN(S(=O)(=O)CC)CC2`, the INHIBITION is on record as 8.41%.
Turning to `Cc1ccsc1-c1nccn1CCN1CCCCC1CO` (stereo not drawn), the INHIBITION is given as -12.08%.
For `COCCn1cc2c(n1)C(CNC(=O)c1cc(C)[nH]c1C)OCC2` (stereo not drawn) the value was 60.14%; for `Cc1cnc(NC(=O)c2ccc(-n3ncc(C#N)c3N)cc2)s1`, -50.69%; for `Cc1nnc(CN(Cc2ccc3c(c2)OCO3)C2CCC(C)CC2)o1` (stereo not drawn), -37.84%.
Under `O=C(CCc1cccc(F)c1F)N1CCCC(n2cncn2)C1` (stereo not drawn) stands -19.35%.
With `O=C(CC1CC1)N[C@@H]1CN(Cc2ccco2)C[C@@H]2CCCO[C@@H]21`, the INHIBITION is on record as 52.55%.
For `CC(=O)N(C)CC(=O)NC(C)c1ccc(OCCC(C)C)cc1` (stereo not drawn) the value was 29.41%.
As to `CCOc1cc(CN[C@@H]2COC[C@H]2Cc2cc(C)no2)ccc1O`, the INHIBITION is reported as 33.64%.
With `Cc1cnn(CC(C)NCc2nc(-c3cccs3)no2)c1` (stereo not drawn), the INHIBITION was -41.76%.
Under `O=C(c1cccc(F)c1)N1CCC2(CC1)CN(c1ccccn1)CCO2` stands -29.13%; under `Cc1ccc(-c2cn[nH]c2C2CCCN(c3ncccn3)C2)cc1` (stereo not drawn), -16.71%.
On to `CC[C@@H]1N(Cc2nccs2)CCC[C@]12CCC(=O)N2CCOC`, for which the INHIBITION came out at 65.26%.
For `O=c1[nH]c2cc3c(cc2cc1CN1CCCC1c1ccccn1)OCO3` (stereo not drawn), the INHIBITION was determined as -8.01%.
Consider `O=C(c1cccc(F)c1)N1CCC2(CC1)CC(N1CCOCC1)C2`, for which the INHIBITION was -21.77%.
Turning to `Cc1nccn1C1CCCN(C(=O)c2ccc3nncn3c2)C1` (stereo not drawn), the INHIBITION worked out at 47.87%.
For `Cc1nnsc1CN(C)C(=O)CCn1cnc2ccccc21` the value was -40.44%; for `CCCSCC(=O)N1CCC2(CC1)CC(c1ccccc1)CN(C)C2` (stereo not drawn), 33.16%.
On to `CCc1cnc(CNC(=O)NCCCO)s1`, for which the INHIBITION is reported as 52.85%.
For `O=C(NCCN1CCOCC1)C1=NOC2(CCN(Cc3nccs3)C2)C1` (stereo not drawn) the value was 50.9%.
On to `CC(C)OCCN(Cc1cccc(O)c1)C1CCC(O)CC1` (stereo not drawn), for which the INHIBITION is 11.78%.
For `O=C(c1cccnc1N1CCCCC1)N1CCCC(n2ccnc2)C1` (stereo not drawn) the value was 3.33%.
Under `O=C(O)c1nnn(Cc2cccc(C(F)(F)F)c2)c1-c1cccnc1` stands 39.9%; under `O=C(C1CCCOC1)N1CCCc2ccccc21` (stereo not drawn), 53.29%.
Under `CC(C)Oc1ncc(C(=O)N2CCCC(C(=O)O)C2)cc1Cl` (stereo not drawn) stands 0.51%; under `COc1ncccc1CN1CCC2(CC1)CC(OCC1CC1)CO2` (stereo not drawn), -23.93%; under `CCOC(=O)CNC(=O)N1CCOC(CCc2ccccc2)C1` (stereo not drawn), -18.39%.
For the compound `FC(F)(F)c1ccc(-c2c[nH]c([C@@H]3COCCN3)n2)cc1`, the INHIBITION came out at 64.99%.
In the case of `Cc1ccc(-c2c[nH]c([C@@H]3COCCN3Cc3cccnc3)n2)cc1`, the INHIBITION worked out at 3.84%.
Under `Cc1ccc(C(=O)N2CCC3(CCN(Cc4ccccn4)C3=O)C2)cn1` (stereo not drawn) stands 17.64%; under `Cc1nc2ccc(C(=O)N3CCN(CCO)[C@@H]4CS(=O)(=O)C[C@@H]43)cc2o1`, -85.34%; under `CCCNC(=O)C1CCCN(Cc2csc(C(C)(C)C)n2)C1` (stereo not drawn), 52.87%.
For `Cc1cc(C)n2ncc(CN3C[C@@H](O)[C@H](Oc4ccccc4)C3)c2n1` the value was -0.44%; for `CC(C(=O)Nc1ccc(N2CCOCC2)nc1)n1cncn1` (stereo not drawn), 43.32%.
For `CC(C)(C)n1nc(C2CC2)cc1C(=O)NC1CCN(CC(N)=O)CC1` the value was 40.97%; for `COCc1nc(C(=O)N2CCN(Cc3ccsc3)CC2)cs1`, 8.93%.
With `Cc1cnc(CN2CCN(c3nc(C)cs3)C(C)C2)cn1` (stereo not drawn), the INHIBITION was 50.3%.
For the compound `Cc1nnsc1C(=O)NCCn1ccc(-c2ccncc2)n1`, the INHIBITION was -34.54%.
As for `COc1ccnc(NC(Cc2ccccc2)C(N)=O)n1` (stereo not drawn), the INHIBITION is given as 33.9%.
For the compound `COc1ccc2c(c1)OCC(CNC(=O)c1ccncc1)C2` (stereo not drawn), the INHIBITION is 31.38%.
Regarding `Cn1cc(C(=O)OCC(N)=O)c(-c2ccc(F)cc2F)n1`, the INHIBITION was found to be 19.59%.
For `CC(C)CC(=O)NS(=O)(=O)c1ccc2c(c1)OCCCO2` the value was -32.2%.
For `COCCN(Cc1cccnc1)S(=O)(=O)c1cc(C)ccc1F` the value was 37.79%.
`Cc1ccc(C)c(OC(C)C(=O)NCCNc2cccnc2)c1` (stereo not drawn): the INHIBITION is given as 33.36%.
For `O=C1COC2(COCCN(Cc3cccnc3)C2)CN1c1ccccc1` (stereo not drawn) the value was -43.73%.
As to `COCCOCC(=O)N1C[C@@H]2CC[C@H](Oc3cccc(F)c3)[C@@H]2C1`, the INHIBITION was 24.06%.
Turning to `CCc1n[nH]c(C2CN(Cc3csc(COC)n3)CCO2)n1` (stereo not drawn), the INHIBITION was 12.58%.
For `COCc1nn(C(C)C)c2c1CCN(Cc1ccoc1)C2` the value was 6.35%.
For `CCOc1cc(CN(C)CCC(=O)OC)ccc1OC(F)F` the value was 14.96%; for `CN(C)C(=O)CN1CCCCC1c1nc(N)ncc1-c1cccc(F)c1` (stereo not drawn), 65.76%.
Under `Cc1nnc(CSc2ccccn2)o1` stands -43.6%; under `Cc1ccc(S(=O)(=O)N2CCC(N3CCCCC3)CC2)cc1C`, -25.62%.
`CN(C)c1nccc(N2CCO[C@H]3CN(Cc4ccco4)C[C@H]32)n1`: the INHIBITION was 28.14%.
Take `C=C(C)CN1CCN(Cc2nccn2C)C(C)C1` (stereo not drawn): the INHIBITION is given as 36.95%.
Under `CCC(CC)CNCC1(S(C)(=O)=O)CCOCC1` stands 59.99%; under `CCn1cnnc1C1CCN(C(=O)c2c(C)oc(C)c2C)CC1`, -11.32%.
As to `COCCC(=O)N1CCC2(COCc3cnc(NCC4CC4)nc32)C1` (stereo not drawn), the INHIBITION is -20.77%.
For `Cc1ccccc1N1CC(C)N(C(=O)CCn2cccn2)CC1=O` (stereo not drawn) the value was 51.08%; for `O=C1O[C@@H]2CN(c3cnccn3)C[C@@H]2N1CCCc1ccc(F)cc1`, 51.96%.
Under `CN(C)C(=O)[C@H]1C[C@H]2CN(CCc3ccccc3)C[C@@H]1O2` stands 28.38%; under `Cn1cccc1C(=O)N1CCN(CC2CC2)c2ncccc2C1`, 8.13%; under `Cc1nc(C)n(CC2CCCCN2CC(=O)Nc2cccnc2)n1` (stereo not drawn), -12.75%.
Regarding `O=C(Cc1cccs1)N1CC[C@H]2[C@H]1CCN2Cc1cccnc1`, the INHIBITION is reported as 7.33%.
Turning to `CCN(CC)C(=O)[C@@H]1C[C@@H](n2cc(-c3cccc(OC)c3)nn2)CN1`, the INHIBITION is 57.75%.
For `O=C1OC2(CCNCC2)CN1CC(=O)N1CCCC1c1nccs1` (stereo not drawn) the value was 3.62%; for `CN(C)C(=O)C1CN(Cc2ccccn2)CCN(S(C)(=O)=O)C1` (stereo not drawn), 25.72%.
Under `Cc1cnc(CN2CCCC2c2noc(C(C)C)n2)cn1` (stereo not drawn) stands 13.86%; under `OC(CNCc1nnc2ccccn12)c1ccc2c(c1)OCO2` (stereo not drawn), 31.54%.
For `CS(=O)(=O)N1CCCC12CCCN(S(=O)(=O)c1cccc(F)c1)C2` (stereo not drawn) the value was 32.41%; for `COCCCN1CCN([C@@H]2c3ccccc3C3(CCNCC3)[C@H]2O)CC1`, -13.79%.
Take `CCOc1cccc2c1OCC(C(=O)NS(=O)(=O)c1cncc(Br)c1)=C2`: the INHIBITION came to 51.94%.
Take `COc1cc(CN2CCC3(CC2)[C@H](O)C[C@@H]3OCCO)ccc1F`: the INHIBITION is -6.64%.
Under `CN(C)Cc1nn(C)c2c1CN(S(=O)(=O)c1ccccc1F)C2` stands 32.05%.
Under `CCCS(=O)(=O)NC(=O)c1ccc(CC)o1` stands 10.48%; under `COc1cccn(CC(=O)N(C)CCC2CCOCC2)c1=O`, 69.67%.
Under `CCN(C(=O)NCc1ccccc1OC(F)F)C(C)c1cccnc1` (stereo not drawn) stands 38.67%.
Take `CC(C)(C)NC(=O)C1CSCN1S(=O)(=O)c1cccc(F)c1` (stereo not drawn): the INHIBITION is 7.74%.
On to `Cc1ccc(-c2ncc(CNc3cnccc3CO)s2)cc1`, for which the INHIBITION is -13.13%.
As to `Cc1nn(C)c(Cl)c1C1CCCN1CC(=O)N1CCCCC1` (stereo not drawn), the INHIBITION was -0.9%.
In the case of `Cc1cccc(NC(=O)[C@@H]2CCCN2CC(=O)Nc2ccccc2)n1`, the INHIBITION was -32.35%.
As to `CCNC(=O)CN1CCc2c(Br)ccc(F)c2C1`, the INHIBITION is listed as -25.78%.
For `O=C1N(Cc2ccccn2)C[C@H]2CN(S(=O)(=O)c3ccccc3)CCN12` the value was 50.72%; for `CNS(=O)(=O)CC(=O)N1CCC(c2cc3ccccc3[nH]2)CC1`, -46.85%; for `CC(C)Cc1cc(NC(=O)c2ccc(=O)[nH]n2)n(C)n1`, -19.76%.
For `CCn1cc(CN2CCCN(C(=O)C3=NN(C)C(=O)CC3)CC2)cn1` the value was 59.73%; for `COc1ccnc(N2CCN(C(=O)Cc3ccsc3)CC2)n1`, 25.61%; for `Cc1ccccc1CNC(=O)Cn1nc(-c2ccc(F)cc2)oc1=O`, -25.13%.
`CC(NC(=O)CCCOc1ccccc1Cl)c1ccncc1` (stereo not drawn): the INHIBITION is on record as -37.84%.
For `COCc1cccc(NC(C(N)=O)c2ccc(Br)cc2)c1` (stereo not drawn) the value was 0.53%; for `CCN(CC)C1CCN(C(=O)c2cc(-n3cccn3)ccc2Cl)CC1`, -16.01%.
For `CCC(CO)NCc1ccc(-c2ccc(Cl)cc2)o1` (stereo not drawn) the value was 2.25%; for `CC(C)N1CC[C@H](c2nc3ccc(C(F)(F)F)cc3[nH]2)C1`, 4%; for `CCOc1ccc(C(=O)N(Cc2cnn(C)c2)C(C)C)cc1OCC`, 23.42%.
For `CCc1nn(C)c2[nH]nc(NC(=O)c3cccnc3OC)c12` the value was -3.4%.
`Cc1nc(CN(C)C2CCN(Cc3nc4ccccc4s3)C2)no1` (stereo not drawn): the INHIBITION is -75.02%.
For `O=C(Cc1csc(-c2ccco2)n1)N1CCN(c2nccs2)CC1` the value was 4.89%; for `Cn1nc(C2CC2)c2c1NC(=O)CC2c1cc(CN2CCCC2)cs1` (stereo not drawn), 73.26%.
Under `CC(C)N1CC[C@H]2[C@H](C[C@@H](Cn3cccn3)N2c2nccs2)C1` stands 34.42%; under `CC(NC(=O)N1CCc2ccccc2C1)c1nncn1C` (stereo not drawn), -56.96%.
For `COC1COC2(CCN(Cc3ccc4ccccc4n3)CC2)C1` (stereo not drawn) the value was -0.18%.
